Myeloid diff MLP: induction of myeloid progenitor differentiation, primary screen, cell-based, flow cytometry, MLPCN library; ER-HoxA9 myeloid progenitors, lysozyme-GFP differentiation; AID 624256, 2012; hit rate 1% among 360,000; calls only at 10 µM;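 active = normalized GFP-positive differentiation at or above the plate's own cutoff, the solvent-only control mean plus 3 SD; inconclusive = no clear call, values can overlap the other calls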;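 also: cells exposed to compound for four days before flow analysis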
beta cell repl: inducers of MIN6 beta-cell proliferation, primary screen, ATP luminescence, uHTS; MIN6 cells proliferation, ATPlite luminescence, 48 h; cells starved in 0.2% serum; 100% = growth in 10% serum; hit rate 0.29% among 330,000; proliferation, % at 10 µM; AID 2380, 2010;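 active = compounds whose signal lies at least 3.5 SD above the mean of all wells on their plate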
H9c2 protect: cardioprotection against H2O2-induced cell death, primary screen, uHTS, H9c2 cells, ATPLite luminescence. H9c2 cardiomyocytes, H2O2 injury protection, 2 h. protection from H2O2 cell death, % at 20 µM. hit rate 0.63% among 360,000;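 active = compounds giving at least 50% protection of heart cells from peroxide-induced death in the single-dose screen, raw or plate-pattern-corrected value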
iPSC survival up: enhancers of single-cell hiPSC survival, primary screen, ATPlite luminescence. 100% = ROCK inhibitor wells, 0% = DMSO. survival enhancement, % at 20 µM. hit rate 0.044% among 360,000; in the data active = survival enhancement above about 18%;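 also: cells exposed to compounds for 16 hours before the ATP read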
ABCB6 inh MLPCN: ABCB6 transporter inhibitors, primary screen, K562-ABCB6 cells, flow cytometry, MLPCN library. ATP-binding cassette sub-family B member 6 (Homo sapiens), Q9NP58. K562-ABCB6 porphyrin accumulation, 1 h; stronger effect = lower value. fluorescence ratio to DMSO, % at 10 µM. hit rate 0.19% among 360,000. AID 602162, 2011;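 active = fluorescence ratio to DMSO below 75%, the collection mean minus 3 SD; inconclusive = too few cells collected in the well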;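 also: signal is porphyrin accumulated inside mitochondria; lower ratio means ABCB6 inhibition with less porphyrin fluorescence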
A number is an active result. Most compounds without a hit are left out; they make up all but 2.2% or so of the library.

What do the screens show for `Cc1ccc(N)cc1O`?
Myeloid diff MLP: inactive; beta cell repl: inactive; H9c2 protect: inactive; iPSC survival up: inactive; ABCB6 inh MLPCN: inactive

Results for Cc1ccccc1CSCc1nc(N)nc(Nc2ccccc2C)n1 ?
Myeloid diff MLP: inactive; beta cell repl: inactive; H9c2 protect: inactive; iPSC survival up: inactive; ABCB6 inh MLPCN: inactive

Results for O=C(NC1CCCCC1)C(c1ccc2ncccc2c1)N(Cc1cccs1)C(=O)c1cccs1 (centres undefined) ?
Myeloid diff MLP: inactive; beta cell repl: inactive; H9c2 protect: 51; iPSC survival up: inactive; ABCB6 inh MLPCN: inactive

What do the screens show for `COc1cc(CNc2ccc(N3CCCC3)cc2)cc(Cl)c1OC`?
Myeloid diff MLP: active; beta cell repl: inactive; H9c2 protect: inactive; iPSC survival up: inactive; ABCB6 inh MLPCN: inactive

Results for CN(Cc1ccccc1)C1=CC(=[N+]2CCCC2)CC(C)(C)C1 ?
Myeloid diff MLP: inactive; beta cell repl: inactive; H9c2 protect: inactive; iPSC survival up: inactive; ABCB6 inh MLPCN: inactive

Results for CCc1nnc(NC(=O)CCC(=O)N2CCN(C3c4ccccc4-c4ccccc43)CC2)s1 ?
Myeloid diff MLP: inactive; beta cell repl: inactive; H9c2 protect: 61; iPSC survival up: inactive; ABCB6 inh MLPCN: inactive

Results for N#C/C(=C/c1ccc(N2CCCCC2)o1)C(=O)Nc1ccc(Cl)cc1 ?
Myeloid diff MLP: active; beta cell repl: inactive; H9c2 protect: inactive; iPSC survival up: inactive; ABCB6 inh MLPCN: inactive

How did Cc1ccc(NC(=O)COC(=O)CCc2nc3ccccc3c(=O)[nH]2)cc1Cl do in these assays?
Myeloid diff MLP: inactive; beta cell repl: inactive; H9c2 protect: inactive; iPSC survival up: inactive; ABCB6 inh MLPCN: inactive

Results for CCOC(=O)c1c(-c2ccccc2)csc1NC(=O)/C(C#N)=C\c1ccc(O)c(OC)c1 ?
Myeloid diff MLP: active; H9c2 protect: inactive; iPSC survival up: inactive; ABCB6 inh MLPCN: inactive

How did CC(C)C(N)c1csc(NC(=O)Nc2cccc(Cl)c2)n1 (centres undefined) do in these assays?
Myeloid diff MLP: active; H9c2 protect: inactive; iPSC survival up: inactive; ABCB6 inh MLPCN: inactive

Results for CCOc1cc(/C=C2/SC(=S)N(Cc3ccccc3)C2=O)ccc1O ?
Myeloid diff MLP: active; beta cell repl: inactive; H9c2 protect: inactive; iPSC survival up: inactive; ABCB6 inh MLPCN: inactive

Results for CC1(C)C(c2cccs2)=[N+]([O-])C2(CCCCC/C2=N\O)N1O (centres undefined) ?
Myeloid diff MLP: inactive; beta cell repl: inactive; H9c2 protect: inactive; iPSC survival up: inactive; ABCB6 inh MLPCN: inactive

How did CC(OC(=O)C1CC1)C(=O)Nc1cc(Cl)cc(Cl)c1 (centres undefined) do in these assays?
Myeloid diff MLP: active; beta cell repl: inactive; H9c2 protect: inactive; iPSC survival up: inactive; ABCB6 inh MLPCN: inactive

How did CCCc1ccc(OCC(O)CN2CCCC2)cc1 (centres undefined) do in these assays?
Myeloid diff MLP: inactive; beta cell repl: inactive; H9c2 protect: inactive; iPSC survival up: inactive; ABCB6 inh MLPCN: inactive

Results for COc1ccc(S(=O)(=O)N(Cc2cccs2)C2CCCC2)cc1 ?
Myeloid diff MLP: inactive; beta cell repl: inactive; H9c2 protect: inactive; iPSC survival up: inactive; ABCB6 inh MLPCN: inactive

Results for N=c1c(S(=O)(=O)c2ccccc2)cc2c(=O)n3ccccc3nc2n1C1CCCC1 ?
Myeloid diff MLP: active; beta cell repl: inactive; H9c2 protect: inactive; iPSC survival up: inactive; ABCB6 inh MLPCN: inactive

What do the screens show for `COc1ccc(N(C)S(=O)(=O)c2cccc(C(=O)Nc3nnc(C4CC4)s3)c2)cc1`?
Myeloid diff MLP: inactive; beta cell repl: inactive; H9c2 protect: inactive; iPSC survival up: inactive; ABCB6 inh MLPCN: inactive

Screening data: PubChem BioAssay, several laboratories
